{"source": "PubChem BioAssay (NCATS)", "note": "Results filed as inconclusive are left out. A call without a number means that no potency is given here. Values without a mark were called inactive. Active and inactive are the calls of the source. Calls come from the whole dose curve; as a rule, active = well fitted cell-killing curve with a large enough effect; inconclusive = small, poorly fitted or top-dose-only effect, or effect the other way; inactive = flat fitted curve, though single readings scatter.", "data": [{"tested_on": "PA-1", "test": "Primary qHTS to identify gynecologic anti-cancer compounds using libraries of approved drugs and bioactive compounds (AID 1345084); note: nearly all actives have a fitted effect of over 55% in size", "conditions": "Gynecologic cancer cell panel viability, ATPlite luminescence, 48 h; series mostly up to 57.5 µM", "how_it_was_run": "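Cells, 1,000 per well, plated 16 h, then exposed 48 h at 37 C to compounds. Viability by ATPlite luminescence after 15 min at room temperature.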", "values": [{"compound": "COc1cccc(Cn2ncc3c4sc(S(C)=O)cc4n(C)c3c2=O)c1", "note": "(stereo unspecified)", "Potency": "inactive"}, {"compound": "CC(C)CC(=O)O[C@@H]1O[C@H](CO)[C@@H](O[C@H]2O[C@H](C)[C@@H](N[C@H]3C=C(CO)[C@@H](O[C@H]4O[C@H](CO)[C@@H](O[C@H]5O[C@H](CO)[C@@H](O[C@H]6O[C@H](CO)[C@@H](O)[C@H](O)[C@H]6O)[C@H](O)[C@H]5O)[C@H](O)[C@H]4O)[C@H](O)[C@H]3O)[C@H](O)[C@H]2O)[C@H](O)[C@H]1O", "activity change, negative = cytotoxicity": "-1.75% [at 11.6 µM]"}, {"compound": "COc1ccc(C2COc3cc(O)ccc3C2)c(O)c1OC", "note": "(stereo unspecified)", "Potency": "inactive"}, {"compound": "CCN1CCN(C(=O)N[C@@H](C(=O)N[C@@H]2C(=O)N3[C@@H]2SC(C)(C)[C@@H]3C(=O)O)c2ccccc2)C(=O)C1=O", "Potency": "inactive"}, {"compound": "COc1ccc(/C=C/C(N)=O)cc1OC", "Potency": "inactive"}, {"compound": "N[C@@H](CC(=O)Nc1ccc(Oc2cc(F)c(F)cc2Br)cc1)C(=O)O", "Potency": "inactive"}, {"compound": "COc1cc(O)cc2c1C(=O)OC(C)C2", "note": "(stereo unspecified)", "Potency": "inactive"}, {"compound": "COc1cc(/C=C/C(=O)O[C@@H]2C[C@](O)(C(=O)O)C[C@@H](O)[C@H]2O)ccc1O", "Potency": "inactive"}, {"compound": "Cc1cn(C[C@H](N)C(=O)O)c(=O)n(Cc2ccsc2C(=O)O)c1=O", "Potency": "inactive"}, {"compound": "CC(O)C1CCC2C3CCC4CC(OC5OC(C(=O)O)C(O)C(O)C5O)CCC4(C)C3CCC12C", "note": "(stereo unspecified)", "Potency": "inactive"}, {"compound": "C/C=C1/[C@H](O[C@@H]2O[C@H](CO)[C@@H](O)[C@H](O)[C@H]2O)OC=C2C(=O)O[C@@H]3C[C@@H](C(C)CO)[C@H](COC(=O)C[C@H]21)[C@H]3C", "note": "(stereo partly specified)", "Potency": "inactive"}]}]}
